The nature of experiment [1]: qHTS assay for identifying genotoxic compounds that show differential cytotoxicity against isogenic chicken DT40 cell lines with known DNA damage response pathways - wild type cell line (AID 743012). Note: nearly all actives have a fitted effect of over 60% in size. Note: potency is the fitted concentration of half-maximal effect. The method in brief:
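Luminescent ATP viability signal (CellTiter-Glo, 30 min RT) recorded after wild type DT40 cells were incubated with compounds for 40 h at 37 C/5% CO2.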

The nature of experiment [2]: qHTS assay for identifying genotoxic compounds that show differential cytotoxicity against isogenic chicken DT40 cell lines with known DNA damage response pathways - Rad54/Ku70 mutant cell line (AID 743015). Note: nearly all actives have a fitted effect of over 60% in size.
Experiment [3] is described as follows: qHTS assay to identify small molecule antagonists of the androgen receptor (AR) signaling pathway - cell viability counter screen (AID 743033; note: nearly all actives have a fitted effect of over 45% in size).
Experiment [4] deals with Androgen receptor (Homo sapiens) (UniProt P10275). Briefly: qHTS assay to identify small molecule antagonists of the androgen receptor (AR) signaling pathway (AID 743035; active = well fitted inhibition curve with a large enough effect in the signal ratio in the repeat runs, not every such curve was filed as active; the % refers to the signal ratio). In outline: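 Quantitative HTS of the Tox21 10K library used HEK293 AR-UAS-bla cells stimulated with R1881 alongside compound for 16 h at 37C, followed by beta-lactamase FRET detection (LiveBLAzer B/G, 2 h, RT).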

For experiment [5] the target is unchanged. Description: qHTS assay to identify small molecule agonists of the androgen receptor (AR) signaling pathway using the MDA cell line (AID 743040; note: nearly all actives have a fitted effect of over 20% in size). In outline:
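Stable MMTV-luciferase reporter in MDA-kb2 cells; note the promoter carries GR as well as AR response elements. 16 h compound treatment, 37C, 0% CO2; ONE-Glo luminescence endpoint.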

A short description of experiment [6]: qHTS assay to identify small molecule antagonists of the androgen receptor (AR) signaling pathway using the MDA cell line - cell viability counter screen (AID 743041; note: nearly all actives have a fitted effect of over 45% in size). The method in brief: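 Using the breast carcinoma line MDA-kb2 AR-luc, test chemicals were co-incubated with R1881 for 16 h; CellTiter-Fluor reagent, added at 15.5 h, provided a fluorescence measure of live cells.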

For experiment [7], the target named is Androgen receptor (Homo sapiens) (UniProt P10275). Briefly: qHTS assay to identify small molecule antagonists of the androgen receptor (AR) signaling pathway using the MDA cell line (AID 743042; note: nearly all actives have a fitted effect of over 55% in size). The method in brief:
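Antagonist mode: compounds plus R1881 agonist added to MDA-kb2 AR-luc cells, incubated 16 h at 37C. Luciferase reporter luminescence quantified, with multiplexed CellTiter-Fluor readout for cell viability.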

A short description of experiment [8]: qHTS assay to identify small molecule antagonists of the thyroid receptor (TR) signaling pathway - cell viability counter screen (AID 743064). Note: nearly all actives have a fitted effect of over 50% in size. In outline:
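GH3.TRE-Luc rat pituitary cells dosed after 4 hr plating, co-stimulated with T3 at 1 nM final, incubated 23.5 h at 37 C. Viability measured in the same wells by CellTiter-Fluor fluorescence after 30 min further at 37 C.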

A short description of experiment [9]: qHTS assay to identify small molecule antagonists of the thyroid receptor (TR) signaling pathway (AID 743065). Note: series mostly up to about 70 µM; nearly all actives have a fitted effect of over 55% in size. In outline:
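Antagonism measured as loss of luciferase signal in GH3 cells stably carrying a TRE-luciferase reporter, co-treated with compound and T3 (1 nM final) for 23.5 h at 37 C. Viability was read in the same well by CellTiter-Fluor.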

The test system of experiment [10] is thyroid hormone receptor (rat, GH3 cells). Description: qHTS assay to identify small molecule agonists of the thyroid receptor (TR) signaling pathway (AID 743066; calls by dose curve).
Experiment [11] has as its target Estrogen receptor (Homo sapiens) (UniProt P03372). Briefly: qHTS assay to identify small molecule antagonists of the estrogen receptor alpha (ER-alpha) signaling pathway (AID 743069; active = well fitted curve in the direction sought with a large enough effect in the signal ratio in the repeat runs, not every such curve was filed as active; the % refers to the signal ratio). In outline: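 Fluorescence intensity from a beta-lactamase FRET substrate served as the read-out. Cells: HEK293 with stably integrated ER-alpha-UAS-bla reporter. Agonist 17beta-estradiol was co-added with compounds; incubation 18 hr at 37C, substrate 2 hr at room temperature.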

Experiment [12] is described as follows: qHTS assay to identify small molecule antagonists of the estrogen receptor alpha (ER-alpha) signaling pathway - cell viability counter screen (AID 743074; calls by dose curve; note: nearly all actives have a fitted effect of over 45% in size).
Experiment [13] deals with Estrogen receptor (Homo sapiens) (UniProt P03372). Briefly: qHTS assay to identify small molecule agonists of the estrogen receptor alpha (ER-alpha) signaling pathway (AID 743075; calls by dose curve).
Experiment [14] in a line: qHTS assay to identify small molecule antagonists of the estrogen receptor alpha (ER-alpha) signaling pathway using the BG1 cell line (AID 743080; calls by dose curve;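 note: BG1 cells stimulated with 17beta-estradiol alongside compound; series mostly up to about 70 µM; nearly all actives have a fitted effect of over 25% in size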). The method in brief: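 Seeding, 24 h rest, compound transfer from DMSO, 17beta-estradiol addition, 21.5 h incubation, CellTiter-Fluor (30 min, 37 C), then ONE-Glo (30 min, room temperature): this sequence was run on BG1-Luc-4E2 reporter cells.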

Experiment [15] is described as follows: qHTS assay to identify small molecule antagonists of the estrogen receptor alpha (ER-alpha) signaling pathway using the BG1 cell line - cell viability counter screen (AID 743081).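 Note: compound given together with 17beta-estradiol as the ER stimulus; series mostly up to about 70 µM; nearly all actives have a fitted effect of over 45% in size.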
In experiment [16] the target is Aromatase (Homo sapiens) (UniProt P11511). Briefly: qHTS assay to identify aromatase inhibitors (AID 743083). Note: series mostly up to about 70 µM; nearly all actives have a fitted effect of over 55% in size.
The target of experiment [17] is Estrogen receptor (Homo sapiens) (UniProt P03372). Description: qHTS assay to identify small molecule agonists of the estrogen receptor alpha (ER-alpha) signaling pathway using the BG1 cell line (AID 743079). Note: nearly all actives have a fitted effect of over 20% in size. Note: potency is the fitted concentration of half-maximal effect.
Experiment [18] is described as follows: qHTS assay for identifying genotoxic compounds that show differential cytotoxicity against isogenic chicken DT40 cell lines with known DNA damage response pathways - Rev3 mutant cell line (AID 743014). Note: nearly all actives have a fitted effect of over 55% in size. Note: potency is the fitted concentration of half-maximal effect.
The target in experiment [19] is Androgen receptor (Homo sapiens) (UniProt P10275). Description: qHTS assay to identify small molecule agonists of the androgen receptor (AR) signaling pathway (AID 743036; active = well fitted activation curve with a large enough effect in the signal ratio in the repeat runs, with a control signal flat, not every such curve was filed as active; the % refers to the signal ratio). The method in brief: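 AR-UAS-bla HEK293 cells, plated 4 h before dosing, were treated with compound for 16 h at 37C. beta-Lactamase reporter read after 2 h with LiveBLAzer B/G FRET substrate at room temperature.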

Results filed as inconclusive are left out. Activity calls are given as the source filed them. Unless noted, calls come from the whole dose curve; as a rule, active = well fitted curve in the direction sought with a large enough effect in the repeat runs; inconclusive = weak or mixed curves; inactive = no such curve, though single readings can be large; an effect the other way counts as inactive or inconclusive.

Chain of Aromatase (Homo sapiens) (P11511 whole entry, looked up): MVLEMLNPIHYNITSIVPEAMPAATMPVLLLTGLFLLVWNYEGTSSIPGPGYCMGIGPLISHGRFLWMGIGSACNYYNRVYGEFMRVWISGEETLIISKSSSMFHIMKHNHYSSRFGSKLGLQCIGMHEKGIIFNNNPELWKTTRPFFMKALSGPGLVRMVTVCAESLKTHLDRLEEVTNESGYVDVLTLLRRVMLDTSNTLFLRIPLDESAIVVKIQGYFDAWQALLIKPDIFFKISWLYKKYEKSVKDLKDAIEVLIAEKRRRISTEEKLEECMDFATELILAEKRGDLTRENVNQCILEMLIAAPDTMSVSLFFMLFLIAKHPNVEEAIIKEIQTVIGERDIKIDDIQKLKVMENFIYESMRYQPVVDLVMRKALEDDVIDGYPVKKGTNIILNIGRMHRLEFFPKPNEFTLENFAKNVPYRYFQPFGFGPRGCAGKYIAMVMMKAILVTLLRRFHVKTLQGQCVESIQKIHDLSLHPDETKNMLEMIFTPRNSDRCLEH
Chain of Estrogen receptor (Homo sapiens) (P03372 whole entry, looked up): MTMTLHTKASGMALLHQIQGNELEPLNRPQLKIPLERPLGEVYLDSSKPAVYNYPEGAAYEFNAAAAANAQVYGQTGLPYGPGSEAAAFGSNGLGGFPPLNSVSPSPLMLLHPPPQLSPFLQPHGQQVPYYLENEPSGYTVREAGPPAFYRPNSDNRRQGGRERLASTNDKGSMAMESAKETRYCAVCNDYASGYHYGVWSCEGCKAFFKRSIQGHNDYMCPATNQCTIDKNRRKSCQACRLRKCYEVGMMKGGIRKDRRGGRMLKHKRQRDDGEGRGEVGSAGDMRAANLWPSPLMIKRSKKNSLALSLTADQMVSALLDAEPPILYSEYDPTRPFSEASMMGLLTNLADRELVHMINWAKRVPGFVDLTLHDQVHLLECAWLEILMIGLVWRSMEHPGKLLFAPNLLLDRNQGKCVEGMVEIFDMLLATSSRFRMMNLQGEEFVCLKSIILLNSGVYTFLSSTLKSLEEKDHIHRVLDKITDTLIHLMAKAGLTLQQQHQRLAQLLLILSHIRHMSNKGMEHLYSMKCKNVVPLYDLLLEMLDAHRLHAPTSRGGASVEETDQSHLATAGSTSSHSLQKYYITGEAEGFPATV
Chain of Androgen receptor (Homo sapiens) (P10275 whole entry, looked up): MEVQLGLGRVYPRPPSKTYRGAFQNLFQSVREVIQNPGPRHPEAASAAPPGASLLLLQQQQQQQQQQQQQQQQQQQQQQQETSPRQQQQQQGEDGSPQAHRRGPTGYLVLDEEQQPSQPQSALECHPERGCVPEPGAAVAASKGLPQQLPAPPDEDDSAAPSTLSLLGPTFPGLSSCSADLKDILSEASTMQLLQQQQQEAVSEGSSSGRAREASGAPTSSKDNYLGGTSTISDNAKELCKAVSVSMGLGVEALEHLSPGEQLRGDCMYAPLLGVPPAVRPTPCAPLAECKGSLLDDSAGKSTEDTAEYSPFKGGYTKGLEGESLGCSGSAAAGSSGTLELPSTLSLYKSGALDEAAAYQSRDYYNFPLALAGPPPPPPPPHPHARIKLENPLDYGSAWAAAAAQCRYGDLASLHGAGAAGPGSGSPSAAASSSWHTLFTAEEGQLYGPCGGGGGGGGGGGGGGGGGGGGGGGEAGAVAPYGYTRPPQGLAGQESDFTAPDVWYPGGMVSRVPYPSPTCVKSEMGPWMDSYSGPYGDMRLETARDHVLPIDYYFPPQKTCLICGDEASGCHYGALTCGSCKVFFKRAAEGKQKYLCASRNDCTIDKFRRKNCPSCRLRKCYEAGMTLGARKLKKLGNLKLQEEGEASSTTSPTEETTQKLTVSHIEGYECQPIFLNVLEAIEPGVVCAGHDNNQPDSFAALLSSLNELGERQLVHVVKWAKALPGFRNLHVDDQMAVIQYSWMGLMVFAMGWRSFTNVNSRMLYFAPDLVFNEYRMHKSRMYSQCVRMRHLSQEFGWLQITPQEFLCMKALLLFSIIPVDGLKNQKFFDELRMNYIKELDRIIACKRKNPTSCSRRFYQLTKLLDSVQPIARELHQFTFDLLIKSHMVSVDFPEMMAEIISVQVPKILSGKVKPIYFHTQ

As to `OCCN(CCO)CCN(CCO)CCO`, the Potency entry in experiment [1], in [2], in [4], in experiment [5], in experiment [6] and in [8] was “inactive” in each case. The Potency entry in [9], in [11], in experiment [12], in experiment [15] and in [16] was “inactive” in each case. Besides, the call in [3], in experiment [7], in [10], in experiment [13] and in experiment [14] was inactive.

Turning to `CCOC(=O)C(Br)c1ccccc1` (configuration not stated), the Potency entry in experiment [1], in [2], in experiment [6], in experiment [9], in [11] and in [12] was “inactive” each time. Also, the Potency entry in [17], in experiment [15] and in experiment [16] was “inactive” each time. Also, the compound was called inactive in [3], in [10], in [13] and in experiment [14].

On to `Cc1c[nH]c(=S)[nH]c1=O`, for which the Potency result in [18], in experiment [2], in [8], in experiment [9], in experiment [11] and in [12] was “inactive” each time. The Potency entry in [17] and in experiment [15] was “inactive” throughout. The compound was called inactive in experiment [10], in experiment [13] and in [14].

As for `CC(C)(C)c1cccc(O)c1`, the Potency in experiment [18] is 61.1 µM (active). Moreover, the compound was called inactive in experiment [3], in experiment [19], in experiment [7], in [10], in [13] and in experiment [14]. In addition, the Potency entry in [4], in experiment [5], in experiment [6], in experiment [8], in [9] and in experiment [11] was “inactive” in each case. Besides, the Potency entry in experiment [12], in experiment [17], in [15] and in experiment [16] was “inactive” throughout.

`C[C@@H](N)C(=O)O`: the Potency result in experiment [18], in experiment [2], in experiment [5], in [6], in experiment [8] and in experiment [9] was “inactive” in each case. The Potency result in experiment [12], in [15] and in experiment [16] was “inactive” in each case. Moreover, the result in [3], in experiment [19], in [7] and in experiment [10] was inactive.

For the compound `CCOC(=O)C1CC(=O)C(=C(O)C2CC2)C(=O)C1` (configuration not stated), the Potency result in experiment [18], in experiment [2], in experiment [6], in [8], in experiment [9] and in experiment [11] was “inactive” throughout. The Potency entry in experiment [12], in experiment [17], in [15] and in [16] was “inactive” throughout. In addition, the compound was called inactive in [3], in experiment [10], in experiment [13] and in experiment [14].

Take `CN(C)CC[C@@H](c1ccc(Cl)cc1)c1ccccn1`: the Potency entry in [18], in experiment [2] and in [6] was “inactive” throughout. The compound was called inactive in experiment [3] and in experiment [10].

In the case of `CCCCCCCOC(=O)CCC`, the Potency result in experiment [2], in experiment [8], in [9], in [11], in experiment [12] and in experiment [17] was “inactive” each time. For the same compound, the Potency entry in [15] and in experiment [16] was “inactive” in each case. Also, the outcome in experiment [3], in experiment [10], in [13] and in experiment [14] was inactive.

For `CC(C)CC(=O)OCc1ccccc1`, the Potency entry in experiment [1], in [6], in [8], in experiment [9], in experiment [11] and in [12] was “inactive” each time. Further, the Potency entry in experiment [17], in experiment [15] and in experiment [16] was “inactive” in each case. Also, the compound was classed as inactive in [3], in [10], in [13] and in experiment [14].

For the compound `CC/C=C\CCOC(=O)C(C)C`, the Potency result in experiment [1], in experiment [2], in experiment [6], in experiment [8], in experiment [9] and in experiment [11] was “inactive” each time. Besides, the Potency entry in experiment [12], in experiment [17], in experiment [15] and in experiment [16] was “inactive” in each case. Further, the compound was classed as inactive in experiment [3], in [10], in experiment [13] and in experiment [14].

As for `C=C(C)C(=O)OCCOP(=O)(O)O`, the Potency entry in experiment [18], in experiment [6], in experiment [8], in experiment [9], in [11] and in [12] was “inactive” throughout. The Potency entry in experiment [15] and in experiment [16] was “inactive” throughout. For the same compound, the compound was called inactive in experiment [3], in experiment [10], in experiment [13] and in experiment [14].

Turning to `CN1CCN(C2=Nc3ccccc3Oc3ccc(Cl)cc32)CC1`, the Potency in experiment [1] was 12.7 µM (active). The call in experiment [3], in experiment [10], in experiment [13] and in experiment [14] was inactive. Moreover, the Potency entry in experiment [6], in [11], in experiment [12], in [17], in [15] and in experiment [16] was “inactive” throughout.

Regarding `CC(C)(C)C1CCCCC1=O` (configuration not stated), the Potency result in [1], in experiment [2], in experiment [8], in [9], in experiment [11] and in [12] was “inactive” each time. Also, the Potency result in experiment [17], in experiment [15] and in [16] was “inactive” throughout. The compound was called inactive in [3], in experiment [10], in [13] and in experiment [14].

`Cc1cc(NS(=O)(=O)c2ccc(N)cc2)nc(C)n1`: the Potency result in [1], in experiment [18], in experiment [6], in [9], in [11] and in [12] was “inactive” in each case. Also, the Potency result in experiment [17], in [15] and in experiment [16] was “inactive” throughout. For the same compound, the compound was called inactive in experiment [3], in experiment [10], in [13] and in [14].

As to `O=c1[nH]cnc2c1ncn2[C@@H]1O[C@H](CO)[C@@H](O)[C@H]1O`, the Potency result in experiment [18], in experiment [6], in [8], in [9], in experiment [12] and in experiment [15] was “inactive” throughout. In experiment [16], the Potency entry is “inactive”. For the same compound, the compound was classed as inactive in experiment [3] and in experiment [10].

Regarding `CN(CC1(C)CCCO1)S(=O)(=O)c1ccc(Cl)c(S(N)(=O)=O)c1` (configuration not stated), the Potency entry in experiment [18], in experiment [2], in experiment [8], in experiment [9], in [12] and in [16] was “inactive” throughout. Further, the result in [3] and in experiment [10] was inactive.

On to `CC(=O)OC1C2(C)CCC(C2)C1(C)C` (configuration not stated), for which the Potency entry in experiment [1], in experiment [18], in experiment [6], in experiment [8], in experiment [9] and in experiment [11] was “inactive” throughout. Further, the Potency entry in [12], in [17], in experiment [15] and in [16] was “inactive” each time. The result in [3], in experiment [10], in experiment [13] and in experiment [14] was inactive.

For `CN1C(=O)CC(c2ccccc2)C1=O` (configuration not stated), the Potency result in experiment [18], in [2], in experiment [6], in [9], in experiment [12] and in experiment [15] was “inactive” in each case. Also, in experiment [16], the Potency entry was “inactive”. The call in experiment [3] and in [10] was inactive.

Consider `O=C(C(Cl)Cl)N1CCOC12CCCCC2`, for which the compound was classed as inactive in [3], in [13] and in experiment [14]. Further, the Potency entry in experiment [11], in experiment [12], in experiment [17], in experiment [15] and in experiment [16] was “inactive” throughout.

Turning to `Cc1ccsc1C(=CCCN1CCC[C@@H](C(=O)O)C1)c1sccc1C`, the Potency entry in [2], in [4], in [5], in [6], in experiment [8] and in [9] was “inactive” throughout. Moreover, the Potency result in [11], in experiment [12], in [15] and in experiment [16] was “inactive” in each case. Moreover, the result in experiment [3], in experiment [19], in [7], in [10], in experiment [13] and in experiment [14] was inactive. In addition, in experiment [17], the Potency is 21.1 µM (active).

Source of the values: PubChem BioAssay (Tox21).
